From PubChem BioAssay (EPA / NIEHS)
The source made the active and inactive calls. How the source made its calls: active means hit-call score of the fitted dose curve at least 0.9, where 1 is the maximum; inactive means score below 0.9.

Target: X-box-binding protein 1 (Homo sapiens) (UniProt P17861)
Experiment: ATG_Xbp1_CIS: Attagene CIS-FACTORIAL HepG2 Assay for human X-box Binding Protein 1 (XBP1) (AID 2282972)
Conditions: HepG2 XBP1 cis-element reporter, Attagene multiplex; actives raise or lower the signal
Experimental: ATG_CIS is a cell-based, multiplexed-readout assay that uses HepG2, a human liver cell line, with measurements taken at 24 hours after chemical dosing in a 24-well plate.ATG_Xbp1_CIS is one of 52 assay component(s) measured or calculated from the ATG_CIS assay. It is designed to make measurements of mRNA induction, a form of inducible reporter, as detected with fluorescence intensity signals by Reverse transcription polymerase chain reaction (RT-PCR) and Capillary electrophoresis technology.Data from the assay component ATG_Xbp1_CIS was analyzed into 1 assay endpoint. This assay endpoint, ATG_Xbp1_CIS, was analyzed with bidirectional fitting relative to DMSO as the negative control and baseline of activity. Using a type of inducible reporter, measures of mRNA for gain or loss-of-signal activity can be used to understand the reporter gene at the transcription factor-level as they relate to the gene XBP1. Furthermore, this assay endpoint can be referred to as a primary readout, because this assay has produced multiple assay endpoints where this one serves a reporter gene function. To generalize the intended target to other relatable targets, this assay endpoint is annotated to the dna binding intended target family, where the subfamily is basic leucine zipper.
Human liver HepG2 cells are transiently transfected with multiple reporter transcription units (MRTUs) in 6-well plates using FuGene 6 reagent (Roche; 3 ml FuGene/1 mg DNA). The MRTU constructs are regulated by a cis-regulating element (promoter). […] A major difference between the CIS and TRANS system is that in CIS activities of endogenous TFs are measured, whereas the TRANS assay evaluates changes in activities of exogenous, chimeric NR-Gal4 proteins. […] At the end of 24 hour incubation, total RNA was isolated using TriZol reagent (Invitrogen). The isolated RNA is then reverse-transcribed using oligo(dT) primer and Mo-MLV reverse transcriptase (Invitrogen) with DNAse I (Ambion) treatment for 30 min. The one-tenth of the produced cDNA was amplified by PCR using Taq DNA polymerase (Invitrogen) and two reporter sequence-specific primers. The PCR products were fluorescently labeled by primer extension with 6-arboxyfluorescein (6-FAM) 5'-labeled reporter sequence-specific primer (2 min at 95 C, 20 s at 68 C and 10 min at 72 C) and these products were digested with 5U of HpaI (New England Biolabs) for 2h at 37 C. The fragments were purified using Qiaquick PCR columns (Qiagen), analyzed on an ABI 3130xL genetic analyzer (Applied Biosystems) with peak positions identified by using a set of X-rhodamine (ROX)-labeled MapMarker1000 molecular weight standards (BioVentures). The raw capillary electrophoresis data was processed using Attagraph software (Attagene).

Chain of X-box-binding protein 1 (Homo sapiens) (P17861 whole entry, looked up): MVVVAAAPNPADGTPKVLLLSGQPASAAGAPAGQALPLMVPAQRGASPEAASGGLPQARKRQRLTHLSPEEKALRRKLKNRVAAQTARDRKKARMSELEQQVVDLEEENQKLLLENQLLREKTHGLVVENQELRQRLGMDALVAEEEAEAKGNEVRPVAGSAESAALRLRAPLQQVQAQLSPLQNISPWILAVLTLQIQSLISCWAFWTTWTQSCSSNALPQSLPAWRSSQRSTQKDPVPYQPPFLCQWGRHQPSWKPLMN

With `O=NN1CCCCCC1` as the compound, how does the outcome read?
Its outcome is “inactive”.

With `O=S1(=O)OC(c2cc(Br)c(O)c(Br)c2)(c2cc(Br)c(O)c(Br)c2)c2ccccc21` as the compound, how does the outcome read?
The outcome was “inactive”.

`Cc1cc(C(F)(C(F)(F)F)C(F)(F)F)ccc1NC(=O)c1cccc(I)c1C(=O)NC(C)(C)CS(C)(=O)=O` was tested. Which outcome did it give?
Its outcome is “inactive”.

For `CC(C=O)Cc1ccc2c(c1)OCO2` (stereo not given), which outcome is on record?
The outcome was “inactive”.

`O=C(NC(=O)c1c(F)cccc1F)Nc1cc(Cl)c(Oc2ncc(C(F)(F)F)cc2Cl)c(Cl)c1` was tested. Which outcome did it give?
Its outcome is “inactive”.

`O=C(Nc1ccc(Br)cc1)c1cc(Br)cc(Br)c1O` was tested. Which AC50 did it give?
The AC50 was 4.92 µM (active).

For `CCCSP(=S)(OCC)Oc1ccc(Cl)cc1Cl` (stereo not given), which outcome is on record?
The outcome was “inactive”.

`NC(=O)CCl` was tested. Which outcome did it give?
Its outcome is “inactive”.

With `C=C(C)[C@@H]1CC=C(C=O)CC1` as the compound, how does the outcome read?
Its outcome is “inactive”.

Which outcome does the source give for `CCN(N=O)C(N)=O` here?
The outcome was “inactive”.

`Cc1cc(-c2cc(C)c(N)c(C)c2)cc(C)c1N` was tested. Which outcome did it give?
Its outcome is “inactive”.

Which outcome does the source give for `C1CN2CCN1CC2` here?
The outcome was “inactive”.

With `O=C(NC(=O)c1c(F)cccc1F)Nc1cc(Cl)c(OC(F)(F)C(F)C(F)(F)F)cc1Cl` (stereo not given) as the compound, how does the outcome read?
Its outcome is “inactive”.

Which outcome does the source give for `O=c1[nH]c(=O)n(Cl)c(=O)n1Cl` here?
Its outcome is “inactive”.

For `C[N+](C)(C)Cc1ccccc1`, which outcome is on record?
The outcome was “inactive”.

How did the outcome turn out when `CN(C)[C@@H]1C(=O)C(C(N)=O)=C(O)[C@@]2(O)C(=O)C3=C(O)c4c(O)ccc(Cl)c4[C@@](C)(O)[C@H]3C[C@@H]12` was run?
Its outcome is “inactive”.

Which outcome does the source give for `C=CCN=C=S` here?
The outcome was “inactive”.

`O=S(=O)(Oc1ccc(Cl)cc1)c1ccc(Cl)cc1` was tested. Which outcome did it give?
Its outcome is “inactive”.

For `C#CCOC(=O)/C=C(C)/C=C/CC(C)CCCC(C)C` (stereo not given), which outcome is on record?
Its outcome is “inactive”.

How did the outcome turn out when `OCCCCO` was run?
The outcome was “inactive”.

`CCCCCCCCCCCCCCC(Br)C(=O)O` (stereo not given) was tested. Which AC50 did it give?
Its AC50 is 152 µM (active).

`C=C(C)C(=O)OCCCCOC(=O)C(=C)C` was tested. Which outcome did it give?
The outcome was “inactive”.

`Cc1ccccc1OP(=O)(Oc1ccccc1C)Oc1ccccc1C` was tested. Which AC50 did it give?
The AC50 was 56.1 µM (active).

`C=CC(Cl)CCl` (stereo not given) was tested. Which outcome did it give?
The outcome was “inactive”.

Which outcome does the source give for `CCCCN(CCCCO)N=O` here?
The outcome was “inactive”.

Which outcome does the source give for `C=CC(=O)NC(C)(C)CC(C)=O` here?
Its outcome is “inactive”.

`C[C@H]1C(=O)O[C@@H]2CCN3CC=C(COC(=O)[C@](C)(O)[C@]1(C)O)[C@H]23` was tested. Which outcome did it give?
Its outcome is “inactive”.

Which AC50 does the source give for `C[CH2][Hg][S]c1ccccc1C(=O)O` here?
Its AC50 is 2.7 µM (active).

How did the outcome turn out when `O=c1nc(O)n(Cl)c(=O)n1Cl` was run?
Its outcome is “inactive”.

With `O=[N+]([O-])c1c2ccccc2cc2ccccc12` as the compound, how does the outcome read?
The outcome was “inactive”.

For `CCCCCCCCCCCCc1cccc(S(=O)(=O)O)c1`, which outcome is on record?
The outcome was “inactive”.

With `CN(C1CCCCC1)C1CCCCC1` as the compound, how does the outcome read?
The outcome was “inactive”.

How did the outcome turn out when `BrCC(Br)c1ccccc1` (stereo not given) was run?
Its outcome is “inactive”.

How did the AC50 turn out when `c1csc(-c2ccc(-c3cccs3)s2)c1` was run?
The AC50 was 2.54 µM (active).

`O=C(Cc1ccccc1)OCCc1ccccc1` was tested. Which outcome did it give?
The outcome was “inactive”.

For `CCOP(=O)(OCC)SCCSCC`, which outcome is on record?
Its outcome is “inactive”.

For `CCCCCCCCCCCCOS(=O)(=O)O`, which outcome is on record?
Its outcome is “inactive”.

For `CNC(=O)O/N=C/C(C)(C)S(C)(=O)=O`, which outcome is on record?
The outcome was “inactive”.

For `C=CCCl`, which outcome is on record?
The outcome was “inactive”.

How did the outcome turn out when `Brc1ccc(Oc2c(Br)cc(Br)cc2Br)c(Br)c1` was run?
Its outcome is “inactive”.
